# Test system: VDR:RXRa (NR concentration 270 nM, RXRa partner concentration 90 nM)
# Experiment: PBM binding z-score (relative to random genomic background probes); higher = stronger binding; sequences stand for … in GC…GCGATTGACAGCGTAGAATGAAGG
# Protocol: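 Protein-binding microarray (Agilent 4x180K custom design, double-stranded 60-nt probes: 5' GC cap, 34-nt variable region, 24-nt constant primer region; full probe sequence given). Purified or IVT nuclear receptor:RXRα heterodimers (3:1 NR:RXRα, mostly 270:90 nM) or homodimers were incubated for 1 h in PBS with 2% milk and no ligand, then detected with Alexa488 antibodies. Fluorescence from o1-orientation probes (~5 replicates averaged) was converted to z-scores against 500 random hg19 background probes. Variable regions are seed direct-repeat (DR0–DR5) sites, all their single-nucleotide variants and half-site ablations.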
row,Sequence,PBM binding z-score
1,CCTGCTAGGTTAATGGTCAGCTAAAGCAGCTCGC,-0.293
2,ACTAGCAGGCCCAGGGTCACTCAAGATTAGTCCG,2.19
3,TCATATAGGTAAATGCTAGGTGAAAGGCCGATCT,0.727
4,GCTTGGAGATCAAGGTTAAGAAAGACTAAGCTAA,0.128
5,AATTCAGGGTCATCGTAGGCCAGAGTACGCACAG,5.7
6,CCTACTGGGCCATTCAGATGTCATTGATCATATG,-0.54
7,TCGTATAGGTAAAGGTGAAAGTCGAACGATATGA,0.788
8,CCTACTGGGCCAATGGTCATTGATTCCAATGCTC,-0.314
9,CCTAGCAGGCCAATCTGCGTCACTCAAGGCTTGA,-0.714
10,TATACAGGGTCAAAGGCCAGAGGACGAATGTCGA,4.73
11,GCGACTGGGGCATCAGCGGGTTACCATAACTTAA,-0.262
12,ACTAGCAGGCCAAGTTTGGGTCACTCATACAAAG,0.68
13,CCTCGGAGGACAACAGGAGGTCAGAGTTGCCAGA,1.97
14,TCATATAGGTAAAGATGAAAGTCGAACGATATGA,0.437
15,TCATATTGGTAAATGCTAGGTGAAAGTCCGATCT,0.687
16,CGTCCAAGGTCAAAGGAGGTCAGTGAAGACAGAT,6.53
17,CATCCAAGGTCAAGGTCAGTGAAAGAGACTCGAA,5.07
18,ACTCGGAGGACAAAGGTCAGACCTACGCCAGTGA,3.52
19,TCTGGTAGATCAGCAGGTTAAGAAAGCTGGCCAA,0.0223
20,TCTTGTAGATCAAGAAGGTTAAGAAAGCCTGAGT,1.16

row,Sequence,PBM binding z-score
1,CCTCGGAGGACAGAAGGTCAGAGCTGTCCGCTTT,1.02
2,GGAACGAGGGCATTAGAGTTGATAGCATGGCGAT,2.83
3,TCTCGGACGACACGAAGGTCAGAGCTTTCCAGAG,1.2
4,ATTGAAAGGTCGAGGTGAGTATAGAGAAAGGGAA,2.87
5,ATACCAAGGTAATCGTGAGGTCGTTGATACTAAC,3.1
6,CGTCCAAGTTCATAGGAGGTCAGTGAAGACAGAT,5.91
7,CCTACTGGGGCATTCAGAGGTCATTGATCATATG,4.47
8,TCTCGGAGGACATGAAAGGTCAGAGCTCGACATC,2.81
9,TTTTGTAGATCAATAGAGGTTAAGAAAGTGCGCT,2.09
10,CATACAGGGTTAGCTAGGCCAGAGTAGGGACGGC,0.398
11,TAGCCTAGGTCATGCAGGGGCCAGTATAGAAAGC,2.7
12,TCTCGGAGGACACGAAGATCAGAGCTTTCCAGAG,-0.165
13,GGAACGAGGGCAAGTTGAAAGCAGAGTTTGATGG,0.74
14,CCTACCAGGCCAATCTGGGTCACTCAAGGCTTGA,0.999
15,CGTCCAAGGTCAATGGTAGGTCAGTGAAAGCATT,4.89
16,AGTCAAAGTTCAATAGGTAACGTAAGATTCAGCT,3.71
17,GCTTGTAGATCAAGGTTTAGAAAGACTAAGCTAA,-0.245
18,GCGTGTAGATCAAGGTTAAGAAAGACTAAGCTAA,0.0899
19,CCTGCTAGGTCAATGGTCAACTAAAGCAGCTCGC,1.25
20,GCTGCTAGGTCAACTGATGGTCAGGTAAAGCTCG,1.69

# — the supplement of paper PMC6555819
